Screens: PubChem, several laboratories
In the library only some 1.7% were active in any assay of this set; here they are far more common.
MazF activator: MazEF (E. coli) toxin RNase activation. P0AE70. FAM/BHQ RNA-DNA oligo cleavage fluorescence, 5 h. activation, % at 20 µM. actives 0.32% (n = 350,000); in the data active = activation above about 50%
Target sequence (P0AE70 whole entry, looked up): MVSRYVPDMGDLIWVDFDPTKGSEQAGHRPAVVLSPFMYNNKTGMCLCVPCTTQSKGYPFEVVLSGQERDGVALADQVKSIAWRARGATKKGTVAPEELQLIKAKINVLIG
PfHsp40 rescue: compounds rescuing yeast from Plasmodium falciparum HSP40 toxicity. S. cerevisiae expressing PfHsp40, growth rescue, ATP luminescence. growth rescue, % at 12.5 µM. actives 0.68% (n = 340,000). AID 504582; in the data active = growth rescue above about 28%, passing the limit was not always enough;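 note: yeast W303a lacking pdr1 and pdr3 grown in galactose medium; growth measured after three days at 30 °C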
BJeLR viability: kills HRASV12-expressing BJeLR cells | BJeLR (HRASV12) viability, CellTiter-Glo ATP luminescence, 48 h | inhibition, % (no concentration beside the values) | actives 0.17% (n = 300,000) | AID 1554; in the data active = inhibition above about 50%
SARS 3CLpro inh: SARS-CoV 3CLpro protease inhibition; recombinant SARS-CoV 3CLpro, quenched FRET peptide cleavage; inhibition, % at 6 µM; actives 0.14% (n = 290,000); in the data active = inhibition above about 12%
DUSP3 inh: DUSP3 (human) phosphatase inhibition; actives 0.52% (n = 290,000); recombinant VHR phosphatase, pNPP absorbance; P51452; inhibition, % at 13.3 µM; AID 1654; in the data active = inhibition above about 50%
Target sequence (P51452 whole entry, looked up): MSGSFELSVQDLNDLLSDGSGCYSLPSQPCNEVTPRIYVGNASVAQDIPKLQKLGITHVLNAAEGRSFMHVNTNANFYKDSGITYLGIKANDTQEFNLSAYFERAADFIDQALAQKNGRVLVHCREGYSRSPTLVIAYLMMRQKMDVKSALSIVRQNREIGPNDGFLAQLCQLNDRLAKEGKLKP
Vc quorum ag: induces V. cholerae light production without autoinducers. V. cholerae BH1578 lux reporter, luminescence, 6 h. activation, % at 18.7 µM. actives 0.16% (n = 350,000); in the data active = activation mostly above about 9.7%, no sharp cut-off
An asterisk follows results filed as active; i = inactive; · = not tested or not shown.

SMILES | MazF activator | PfHsp40 rescue | BJeLR viability | SARS 3CLpro inh | DUSP3 inh | Vc quorum ag
CC(C)(C)OC(=O)C[C@@H]1C/C=C\C[C@@H](CC(=O)NCCO)C(=O)N2CCC[C@H]2COC1=O | 3 | -2 | · | · | · | -7
COc1ccccc1N=Nc1c(O)[nH]c2ccc(Br)cc12 | 137* | -1 | 8 | 1 | 14 | -1
Oc1ccccc1-c1nc(NCc2ccccc2)c2ccccc2n1 | 63* | 0 | 9 | 3 | · | i
Cc1ccc(C)c(OC(C)C(=O)Nc2ccc(S(=O)(=O)Nc3nccs3)cc2)c1 (configuration not stated) | 5 | 0 | 6 | -3 | 38 | -1
COc1ccc(C(=O)c2c(C)oc3ccc(O)cc23)c(OC)c1 | 9 | 0 | -4 | -2 | 58* | 3
CCN1C(=O)/C(=C/c2ccc(N3CCCC3)cc2)NC1=S | 39 | 12 | -1 | -4 | -10 | 0
Cc1c(C(=O)NCc2cccs2)sc(=O)n1Cc1ccc(S(=O)(=O)N(C)C)cc1 | · | · | · | · | · | 0
CC(C)(C)OC(=O)N[C@@H](Cc1ccccc1)C(=O)NCC1CCC(C(=O)N[C@@H](CC(=O)O)C(=O)O)CC1 (some centres not stated) | 2 | -1 | 2 | 6 | 34 | -1
Cc1cccc(C(=O)NCc2nnc(SCC(=O)NC3=NCCS3)n2C)c1 | -11 | 0 | 7 | 0 | -3 | -1
COC(=O)CCC(=O)N1CCCC(CO)(Cc2ccccc2F)C1 (configuration not stated) | -27 | 17 | -2 | -7 | 9 | i
O=C(NC1CCCC1)c1cnn2c(C(F)(F)F)cc(-c3ccc4c(c3)OCO4)nc12 | 76* | 1 | 0 | 4 | -7 | 0
CCc1nc2ccccc2c(=O)n1NC(=O)c1c(O)c2ccccc2n(CC)c1=O | 7 | 181* | 2 | -9 | 26 | -1
O=C(O)CCCC(=O)Nc1ccc(OCc2nc3ccccc3s2)cc1 | 8 | 0 | 9 | -1 | 57* | -2
CCCCCCCN1C2=NCCCN2c2ccccc21 | 926* | 0 | 5 | -1 | 19 | i
O=C(CN1CC[n+]2c(-c3cccs3)csc21)c1ccc(-c2ccccc2)cc1 | 12 | 401* | 6 | 4 | 3 | -1
CC(=NO)C1CCC2C3CCC4=CC(=NO)CCC4(C)C3C(O)CC12C (configuration not stated) | 12 | -1 | · | · | · | 17*
Cc1ccc(C)c(NC(=S)NNC(=O)c2csc3c2CCC(C)C3)c1 (configuration not stated) | -21 | 62* | -5 | 8 | -13 | i
CCOC(=O)Cc1csc(NC(=O)CSc2nnc(-c3ccc(NS(=O)(=O)CC)cc3)o2)n1 | -4 | 1 | 0 | 0 | · | -3
CCOCCCN(C)C1CCN(S(=O)(=O)c2csc(C(N)=O)c2)CC1 | 3 | -1 | 10 | 4 | 14 | -1
O=C(COC(=O)c1ccc([N+](=O)[O-])o1)Nc1cccc2ccccc12 | -4 | 80* | -2 | -1 | 10 | i
CCOC(=O)C1CCN(C(=O)Cn2c(=O)oc3cc(S(=O)(=O)N4CCCC4)ccc32)CC1 | 5 | 1 | -3 | 1 | 21 | 0
CCC(CC)c1nnc(NC(=O)Cc2c[nH]c3ccccc23)s1 | 4 | · | · | · | · | i
COCCNC(=O)C1CCCN(C(=O)c2ccc(OC)c(F)c2)CC1 (configuration not stated) | · | · | · | · | · | 0
N#C/C(=C\c1ccc2c(c1)OCO2)C(=O)NCc1ccco1 | -1 | 53* | 5 | -1 | -1 | 0
Cn1cc(S(=O)(=O)N2CCCC2)cc1C(=O)O | 7 | -1 | · | · | · | i
SMILES | MazF activator | PfHsp40 rescue | BJeLR viability | SARS 3CLpro inh | DUSP3 inh | Vc quorum ag
O=S(=O)(c1ccc(F)cc1)N1CCN(S(=O)(=O)c2ccc3c(c2)OCCO3)CC1 | 0 | 0 | · | · | · | i
N#CC1C(=N)Cc2ccccc2-c2ccccc21 (configuration not stated) | -9 | 39* | · | · | · | 1
COc1ccc(S(=O)(=O)N2CCc3ccccc32)cc1[N+](=O)[O-] | -3 | -1 | -1 | 10 | 0 | i
CC(C)(C)Nc1nc(N2CCCC2)nc(N2CCCC2)n1 | 0 | 0 | 6 | -6 | 28 | 17*
CN(Cc1nc2ccccc2c(=O)[nH]1)C(=O)c1cccc(NC(=O)c2cccs2)c1 | 10 | 0 | · | · | · | i
CSc1ccc(C2C(C#N)=C(N)Oc3c2ccc(=O)c2c(C)oc(C)c32)cc1 (configuration not stated) | 42 | -1 | 0 | -2 | 10 | -1
CN(C(=O)c1ccc(NC(=O)Cc2ccc(NC(=O)C3CCCN(C(=O)C4CCC4)C3)cc2)cc1)C1CCCC1 (configuration not stated) | -1 | 0 | · | · | · | 1
CCn1c(SCC(=O)NC2(C#N)CCCCC2)nc2ccccc2c1=O | 3 | -1 | 0 | · | · | i
CCCc1ccc(C(C)NC(=S)NCc2ccc(F)cc2)cc1 (configuration not stated) | -6 | -1 | 2 | 6 | 10 | i
Cc1csc2nc(O)c(C(=O)NC3CCCCC3)c(=O)n12 | 3 | 165* | 8 | · | · | -1
Cc1c(C(=O)c2ccc(Cl)c(Cl)c2)cnc2cc3c(cc12)OCO3 | -3 | 1 | 1 | -2 | 54* | 1
C/C(CC(=O)Nc1cc(C)ccn1)=N\NC(=O)c1ccc(C)cc1 | -4 | 0 | 3 | -4 | 13 | 0
N#Cc1c(=O)c2nc(NCCCO)ncc2n2c(=O)c3ccccc3[nH]c12 | 7 | 83* | 0 | 0 | 12 | 0
CN1/C(=C/C(=O)c2ccc(Cl)cc2)Sc2cc3c(cc21)OCO3 | 431* | 0 | -7 | 1 | 26 | 0
Cc1nnc(SC(C)C(=O)N(C)C2CCCCC2)n1N (configuration not stated) | 6 | -3 | · | · | · | i
CN1C(=O)c2ccc(C(=O)NCc3ccco3)cc2C1=O | 4 | 1 | 5 | 2 | 5 | i
COc1ccc(-c2coc3c(CN4CCOCC4)c(O)ccc3c2=O)cc1 | 2 | 5 | 11 | 2 | 7 | 13*
Cc1ccc2[nH]c3c(c2c1)CN(C(=O)CN1CCN(c2cccc(C)c2C)CC1)CC3 | 17 | -1 | -7 | 4 | -6 | i
Nc1nc(-c2ccccc2)c(-c2ccc([N+](=O)[O-])cc2)s1 | 2 | 233* | -7 | 6 | 13 | i
O=[N+]([O-])c1nn(-c2ccc(Cl)cc2)n(O)c1=NCc1ccncc1 | 3 | 2 | -12 | 9 | 13 | 8
Cn1c(O)c(C=NC2CCN(Cc3ccccc3)CC2)c(=O)[nH]c1=O | 12 | 0 | -1 | 2 | -3 | -1
Cc1ccc(C(=O)NNC(=O)C2CCN(C(=O)OC(C)(C)C)CC2)cc1 | -24 | 0 | 5 | -1 | -12 | -1
CCOC(=O)/C=C1/N(C)c2ccccc2C1(C)C | 0 | 1 | 8 | 1 | -3 | 0
O=C(NCCc1ccccc1Cl)C1CCC(=O)N(C2CCCCCC2)C1 (configuration not stated) | -2 | 2 | 4 | 1 | 23 | 7
